The AC50 is the midpoint of the concentration-response curve, whichever way the signal moves.

The source of these data is PubChem BioAssay (EPA / NIEHS).

Structures are written as SMILES. More than one record can exist for a structure, and the calls need not agree. Active and inactive are the calls of the source. How the source made its calls: active means hit-call score of the fitted dose curve at least 0.9, where 1 is the maximum; inactive means score below 0.9.

The nature of this test: BSK_3C_SRB: Viability Assessment in the BioMAP Diversity Plus: 3C Assay (AID 2283023).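 Further: fitted both ways against DMSO so a hit may be signal rise or drop.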 To be noted: primary human endothelial cells (HUVEC). The protocol:
BSK_3C is a cell-based, multiplexed-readout assay that uses umbilical vein endothelium, a human vascular primary cell, with measurements taken at 24 hours after chemical dosing in a 96-well plate.BSK_3C_SRB is an assay component measured in the BSK_3C assay. It measures 0.1% sulforhodamine related to cell death using Sulforhodamine staining technology.Data from the assay component BSK_3C_SRB was analyzed into 1 assay endpoint. This assay endpoint, BSK_3C_SRB, was analyzed with bidirectional fitting relative to DMSO as the negative control and baseline of activity. Using a type of viability reporter, gain or loss-of-signal activity can be used to understand changes in the signaling. Furthermore, this assay endpoint can be referred to as a primary readout, because this assay has produced multiple assay endpoints where this one serves a signaling function. To generalize the intended target to other relatable targets, this assay endpoint is annotated to the cell morphology intended target family, where the subfamily is cell conformation.
The levels of cell surface (or secreted, indicated by the prefix "s") biomarker endpoints were measured by ELISA. Overt cytotoxicity to cells in confluent adherent cultures (all systems other than the BT system) was assessed by measuring total protein levels using sulforhodamine B (SRB) staining in parallel cultures at the time of biomarker measurements, indicated as SRB endpoints. For proliferation assays for adherent cell types, individual cell types are cultured at sub-confluence and relative cell numbers quantified by SRB staining at time points optimized for each system (48 h: 3C and CASM3C systems; 72 h: BT and HDF3CGF systems; 96 h: SAg system). SRB was performed by staining cells with 0.1% SRB after fixation with 10% TCA and reading wells at 560 nm.Viability and proliferation of PBMC (T cells) was quantified by Alamar Blue reduction for the SAg and BT systems. For PBMC viability (referred to as PBMC Cytotoxicity within the assay endpoint names), cells were plated (75,000/well in a 96-well plate) and then chemical samples added for 1 h before addition of activators, SEB and TSST-1 (20 ng/mL final concentration each). Cells were incubated for 90 h. Then, Alamar Blue (20 uL/well) (Invitrogen, Cat DAL1100) was added for 6 h, and the plates were read with a fluorescence microplate reader at 546/580 nm (excitation/emission). For PBMC proliferation, cells were plated and activated as above but incubated for only 16 h prior to addition of Alamar Blue. Plates were read after 6 h.
For the compound `CN(C)C(=O)Cl`, the result was inactive.
Turning to `CC(C)(C)c1ccc(O)cc1`, the outcome was inactive.
Turning to `Cc1c([N+](=O)[O-])cc2c(c1[N+](=O)[O-])C(C)(C)CC2(C)C`, the result was inactive.
`c1ccc2c(c1)Nc1ccccc1S2`: the outcome was inactive.
In the case of `ClC(Cl)=C(c1ccc(Cl)cc1)c1ccccc1Cl`, the AC50 is 7.99 µM (active).
Consider `CC(Cc1ccc(OCC(=O)O)cc1)NCC(O)c1csc(C(F)(F)F)n1` (stereo not given), for which the outcome was inactive.
Turning to `COP(N)(=S)OC`, the result was inactive.
As for `ClC1=C(Cl)C2(Cl)C3C(Cl)C(Cl)CC3C1(Cl)C2(Cl)Cl` (stereo not given), the AC50 is 29.8 µM (active).
`CC(O)C(F)(F)C(F)(F)F` (stereo not given): the outcome was inactive.
Turning to `CCOP(=S)(OCC)SCSc1ccc(Cl)cc1`, the result was inactive.
In the case of `COCCOCCO`, the result was inactive.
For `N#Cc1cc([N+](=O)[O-])ccc1N`, the outcome was inactive.
On the same count and under the same terms, then `CCCCOCCOP(=O)(OCCOCCCC)OCCOCCCC`, with “inactive”; and `O=[N+]([O-])c1ccc(Cl)c(Cl)c1`, with “inactive”.
`OCC(F)(F)OC(F)(F)C(F)(F)OC(F)(F)C(F)(F)OC(F)(F)CO`: the AC50 is 30 µM (active) and the outcome was inactive.
With `ClC(Cl)c1ccccc1`, the result was inactive.
For `C=CC(=O)OCC(CC)(COC(=O)C=C)COC(=O)C=C`, the AC50 was 2.33 µM (active).
Regarding `O=C(O)C(F)(F)C(F)(F)C(=O)O`, the outcome was inactive.
`Nc1ccc2ccccc2c1`: the outcome was inactive.
In the case of `CC(C)Nc1ccc(Nc2ccccc2)cc1`, the AC50 was 11 µM (active).
Turning to `Nc1ccc(Cl)cc1`, the outcome was inactive.
For the compound `CCCCCCCc1ccc(O)cc1`, the concentration at half-maximal activity (AC50) was 39.2 µM (active).
As to `Cc1ccc2c(c1N)C(=O)c1ccccc1C2=O`, the AC50 was 4.25 µM (active).
For the compound `CCCCC(CC)COP(=O)(Oc1ccccc1)Oc1ccccc1` (stereo not given), the half-maximal activity concentration (AC50) was 9.7 µM (active).
`CCNc1nc(Cl)nc(NC(C)(C)C)n1`: the outcome was inactive.
Consider `O=S1(=O)OCC2C(CO1)C1(Cl)C(Cl)=C(Cl)C2(Cl)C1(Cl)Cl` (stereo not given), for which the AC50 was 20 µM (active).
`COP(=O)(O)OC`: the outcome was inactive.
As for `CCC1(c2ccccc2)C(=O)N=C(O)NC1=O` (stereo not given), the result was inactive.
With `CC(C)(C)c1ccccc1OP(=O)(Oc1ccccc1)Oc1ccccc1`, the AC50 is 20 µM (active).
Take `[N-]=[N+]=[N-]`: the result was inactive.
Regarding `COP(=O)(CCC(=O)NCO)OC`, the result was inactive.
For the compound `c1nc[nH]n1`, the outcome was inactive.
On to `CC(Cl)(Cl)C(=O)O`, for which the result was inactive.
Still for that read-out and setting: then `CCOc1ccc(C(C)(C)COCc2cccc(Oc3ccccc3)c2)cc1`, with “inactive”.
Turning to `O=S(=O)(F)C(F)(F)C(F)(F)C(F)(F)C(F)(F)C(F)(F)C(F)(F)C(F)(F)C(F)(F)F`, the result was inactive.
Consider `CCCCC(CC)COC(=O)c1c(Br)c(Br)c(Br)c(Br)c1C(=O)OCC(CC)CCCC` (stereo not given), for which the result was inactive.
Consider `OCC1CO1` (stereo not given), for which the result was inactive.
In the case of `c1ccc(OP(Oc2ccccc2)Oc2ccccc2)cc1`, the outcome was inactive.
In the case of `Nc1ccc([N+](=O)[O-])cc1Cl`, the outcome was inactive.
